The whole screen tested about 69,000 compounds, of which about 8,600 (12%) showed an effect of 50% or more. For the sample, strong results were picked, then their nearest neighbours and some compounds at random.

The assay deals with Plasmodium berghei. Put plainly: Screen against P. berghei liver stage (PbLuc), transformed with Luciferase, at 10uM. The assay is classed as functional, HepG2. Particulars: tested at 10 uM.
Regarding `COc1ccccc1CN(CC1CCCO1)C(=O)c1ccc(F)cn1` (stereo not given), the INHIBITION is recorded as 5.23%.

For the molecule `Cc1ccc(CNC(=O)COc2ccc3c(c2)OCC3O)cc1` (stereo not given), the INHIBITION amounted to 0.266%.

On to `CCN1C(=O)CCCC12CCCN(C(=O)c1ccncc1F)C2` (stereo not given), for which the INHIBITION is given as 51.4%.

On to `Cc1ccccc1CN(CCN(C)C)Cc1ccc(S(C)(=O)=O)cc1`, for which the INHIBITION is 40.4%.

Take `O[C@@H]1CCN(CC2CCOC2)[C@H]1Cc1cccnc1` (stereo not given in full): the INHIBITION is listed as 23.1%.

As to `O=C(c1cc2c(s1)CCC2)N1CCC(c2cnccn2)CC1`, the INHIBITION is reported as 28.5%.

Consider `CCn1nc(C)c(CNC(=O)c2nnc3ccccc3n2)c1C`, for which the INHIBITION was found to be 58.2%.

Turning to `CNCC[C@H]1CC(C)(C)Oc2ccc(OC)cc21`, the INHIBITION is reported as 42.6%.

Take `CC1(C)Cc2ccc(C(=O)NC3CCS(=O)(=O)C3)c(O)c2O1` (stereo not given): the INHIBITION worked out at 36.8%.

Turning to `CC(=O)N1CCCC1c1cccc(Cc2ccccc2F)n1` (stereo not given), the INHIBITION was 14.8%.

Consider `CC(C)n1ncc2c1NC(=O)CC21C(=O)Nc2c(Cl)cc(Br)cc21` (stereo not given), for which the INHIBITION is recorded as -23.7%.

As to `Cc1ccc(C(=O)NCCC2CCN(C)CC2)cc1N(C)S(C)(=O)=O`, the INHIBITION is on record as 42.1%.

In the case of `Cc1nc2c(cc1C(=O)Nc1ccccc1Cl)c(=O)n(C)c(=O)n2C`, the INHIBITION was found to be 18.6%.

For `COc1ccc(NC(=O)N(C)Cc2ccsc2)cn1`, the INHIBITION is 17.4%.

As to `Cc1occc1C(=O)N1CCC2(CC1)NC(=O)CC2c1cnn(C)c1` (stereo not given), the INHIBITION turned out to be 42.1%.

Regarding `CN1CCN(Cc2cnc3n2CCN(C(=O)c2ccccn2)C3)CC1`, the INHIBITION is reported as 40.4%.

For the molecule `CC(C)(N)C(=O)N1CCC(c2nccnc2Oc2cccc(F)c2)CC1`, the INHIBITION came out at 56%.

Take `CCN(Cc1noc(CC(C)C)n1)Cc1ccccc1C`: the INHIBITION was found to be 42.4%.

In the case of `Cc1cc(N2CCCC2c2nnc3n2CCCCC3)nc(C)n1` (stereo not given), the INHIBITION was determined as 23.6%.

On to `CCn1cc(C(=O)NCCN2CCCc3ccccc32)c(C)n1`, for which the INHIBITION is given as 12.9%.

For the molecule `CC(=O)NCCNC(=O)c1cnc2c(c1)nc(-c1ccccc1Cl)n2C`, the INHIBITION turned out to be -76.5%.

As for `O=C(CCc1cc2n(n1)CCCNC2)NCCCSC1CCCCC1`, the INHIBITION is on record as 40.3%.

With `Cc1nn(C)c(N2CCOCC2)c1CNC(C(N)=O)c1ccccc1` (stereo not given), the INHIBITION is given as -32.4%.

As to `C=C(C)CN1CCN(Cc2cnc(-c3ccc(OC)cc3)nc2)CC1`, the INHIBITION is recorded as 44.8%.

Turning to `COc1ccc(CN(C)C(=O)Cc2c(C)nn(C)c2C)cc1F`, the INHIBITION was determined as 73.6%.

On to `Cc1cccc(CCC(=O)Nc2ccnn2C2CCS(=O)(=O)C2)c1` (stereo not given), for which the INHIBITION was 37.1%.

For the molecule `CC1=Nc2c(c(O)nn2C(C)C)C(c2cn(C)nc2C)S1` (stereo not given), the INHIBITION was 33.3%.

On to `Cc1ccc2c(ccn2CC(=O)NC[C@@H]2CCCN3CCCC[C@H]23)c1`, for which the INHIBITION is recorded as 47.4%.

`COc1ccc(COCC(O)CNC(=O)c2ccc(C)c(F)c2)cc1` (stereo not given): the INHIBITION stood at 52.3%.

With `O=C(N1CCCC1)N1CCn2c(Cn3cccn3)cnc2C1`, the INHIBITION was determined as 38.1%.

`COc1cccc(C2CCN(c3ccc4cc[nH]c4n3)C2)c1OC` (stereo not given): the INHIBITION worked out at 89.9%.

Regarding `Cc1csc(N2CCN(Cc3cccnc3)CC2C)n1` (stereo not given), the INHIBITION worked out at 61.8%.

With `O=C(C1CCOC1)N1CCc2ncnc(C3CC3)c2CC1` (stereo not given), the INHIBITION was -13.4%.

In the case of `Clc1ccc(N2CCC(OCC3CCCCO3)CC2)nc1` (stereo not given), the INHIBITION is 34.5%.

Regarding `COc1ccccc1OCCCN1CCNC1=O`, the INHIBITION is recorded as 12.9%.

As for `O=C(Cc1c[nH]c2ccccc12)N1CCC(Nc2cccnn2)CC1`, the INHIBITION is on record as 21.8%.

Take `Cc1cccc(NC(=O)C(C)Nc2cccc(CN3CCOC3=O)c2)c1` (stereo not given): the INHIBITION came to -18.15%.

In the case of `CS(=O)(=O)N1CCC2(CC1)c1ccccc1[C@@H](N1CCSCC1)[C@@H]2O`, the INHIBITION is given as 24.4%.

As to `Cn1ccn2ncc(C(=O)NCc3cccnc3N3CCCC(O)C3)c12` (stereo not given), the INHIBITION worked out at 28.8%.

Take `COc1ccc2c(c1)CCCN2C(=O)CN1CCOC(C)C1` (stereo not given): the INHIBITION was found to be 50.9%.

As for `Cc1cc(-c2cnn(CCNC(=O)c3snnc3C)c2C2CC2)on1`, the INHIBITION was 21.9%.

Regarding `CC(C)c1nn(C)c(N(C)C)c1CNC1CCOc2c(F)cccc21` (stereo not given), the INHIBITION came to -12.5%.

Regarding `Cc1nccn1-c1ccc(N2CCC(N[C@H](C)C(C)C)CC2)cc1`, the INHIBITION is reported as 43%.

`O=C(NCC1CC1)C1CCC2(CCN(C(=O)c3ccncc3)CC2)O1` (stereo not given): the INHIBITION came to -6.05%.

Regarding `CCCc1nc(N2Cc3cnn(Cc4ccc(F)cc4)c3C2)no1`, the INHIBITION is 26.1%.

Regarding `CCn1c(C)cc(C(=O)N2CCCC(C(=O)c3nccn3C)C2)c1C` (stereo not given), the INHIBITION was determined as -1.09%.

Take `COCCNC(=O)[C@@H]1C[C@@H]2CCN(c3ncccn3)C[C@H]2O1`: the INHIBITION came to 4.57%.

As to `CN1CC2(CCCN(c3cc(N4CCCCC4)ncn3)C2)OC1=O` (stereo not given), the INHIBITION turned out to be 60.1%.

As for `CN(C)S(=O)(=O)N1C[C@H]2CCC[C@@]2(COc2cccnc2)C1`, the INHIBITION was -16.9%.

As to `O=C(c1cc(-c2cn[nH]c2)nc2cc(F)ccc12)N1CCS(=O)(=O)CC1`, the INHIBITION worked out at 79.9%.

As for `CNS(=O)(=O)c1ccc(C)c(C(=O)NCCNc2ncccn2)c1`, the INHIBITION is on record as -7.81%.

As for `O=C(Cc1csc(-c2ccccc2)n1)N[C@@H](C(=O)O)c1ccccc1`, the INHIBITION is -3.11%.

For the molecule `COc1ccc2c(c1)CN(C)C(=O)CCN2CC(O)C(F)(F)F` (stereo not given), the INHIBITION is recorded as -8.04%.

Turning to `Fc1cccc(N2C[C@H]3CCN(c4cccnc4)C[C@H]3C2)c1`, the INHIBITION was found to be 50.5%.

Turning to `Cc1ccc(CNC(=O)c2cc(Cn3ccnc3C(C)C)[nH]n2)o1`, the INHIBITION was 63%.

For the origin of these results see ChEMBL document CHEMBL4513216, “Probing the Open Global Health Chemical Diversity Library for Multistage-Active Starting Points for Next-Generation Antimalarials” (ACS Infect Dis, 2020).
